Assays:
Test in all cases: DAPPL (digital affinity profiling via proximity ligation, sequencing); 10 mM Tris-HCl pH 7.5, 50 mM NaCl, 1 mM DTT, 4% glycerol, room temperature, 30 min; GST-TFs on glutathione beads, 16-mer random dsDNA library, 0.1% formaldehyde crosslink after washing; high values mean tight binding
FLI1 = target: T1, FLI1 (Homo sapiens, UniProt Q01543 1-452); conditions: protein: recombinant; tags: N-terminal GST; dsDNA, one strand shown
T1 sequence: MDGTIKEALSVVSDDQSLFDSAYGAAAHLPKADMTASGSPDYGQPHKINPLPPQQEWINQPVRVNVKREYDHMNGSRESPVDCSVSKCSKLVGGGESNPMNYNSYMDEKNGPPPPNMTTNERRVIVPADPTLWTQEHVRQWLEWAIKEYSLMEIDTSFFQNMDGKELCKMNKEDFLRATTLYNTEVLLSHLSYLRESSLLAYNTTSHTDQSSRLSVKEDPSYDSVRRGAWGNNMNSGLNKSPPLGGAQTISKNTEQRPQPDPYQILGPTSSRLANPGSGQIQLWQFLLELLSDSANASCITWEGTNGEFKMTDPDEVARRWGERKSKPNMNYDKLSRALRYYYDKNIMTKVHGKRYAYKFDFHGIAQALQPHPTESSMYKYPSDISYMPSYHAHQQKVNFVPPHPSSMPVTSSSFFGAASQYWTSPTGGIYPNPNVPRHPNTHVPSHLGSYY
Procedure, shortened: (§1)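 GST fusions of human transcription factors were expressed in yeast and captured with glutathione beads. Once given DNA barcodes and pooled alongside a tag-only sample, they were incubated for 30 min at room temperature with 200 nmole of a random double-stranded 16-mer DNA library in Tris/NaCl/DTT/glycerol buffer, then washed, crosslinked (0.1% formaldehyde), proximity-ligated, PCR-amplified and sequenced on an Illumina NextSeq500. The binding signal of each hexamer is its read frequency for a factor divided by its frequency for the tag-only sample.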

ELK1 = target: T2, ELK1 (Homo sapiens, UniProt P19419 1-428); conditions: protein: recombinant; tags: N-terminal GST; dsDNA, one strand shown
T2 sequence: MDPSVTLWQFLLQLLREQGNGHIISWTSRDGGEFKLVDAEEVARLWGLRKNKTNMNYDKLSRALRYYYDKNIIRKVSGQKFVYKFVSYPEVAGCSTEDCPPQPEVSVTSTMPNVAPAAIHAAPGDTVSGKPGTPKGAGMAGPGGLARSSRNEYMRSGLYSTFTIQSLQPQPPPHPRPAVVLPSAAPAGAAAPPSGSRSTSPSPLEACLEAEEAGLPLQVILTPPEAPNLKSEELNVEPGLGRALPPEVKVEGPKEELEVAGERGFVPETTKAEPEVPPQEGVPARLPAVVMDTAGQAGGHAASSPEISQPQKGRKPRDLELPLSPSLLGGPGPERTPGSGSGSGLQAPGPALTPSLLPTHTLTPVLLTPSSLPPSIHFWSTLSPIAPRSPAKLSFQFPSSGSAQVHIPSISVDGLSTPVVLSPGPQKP
Procedure, shortened: as §1

GABPA = target: T3, GABPA (Homo sapiens, UniProt Q06546 1-454); conditions: protein: recombinant; tags: N-terminal GST; dsDNA, one strand shown
T3 sequence: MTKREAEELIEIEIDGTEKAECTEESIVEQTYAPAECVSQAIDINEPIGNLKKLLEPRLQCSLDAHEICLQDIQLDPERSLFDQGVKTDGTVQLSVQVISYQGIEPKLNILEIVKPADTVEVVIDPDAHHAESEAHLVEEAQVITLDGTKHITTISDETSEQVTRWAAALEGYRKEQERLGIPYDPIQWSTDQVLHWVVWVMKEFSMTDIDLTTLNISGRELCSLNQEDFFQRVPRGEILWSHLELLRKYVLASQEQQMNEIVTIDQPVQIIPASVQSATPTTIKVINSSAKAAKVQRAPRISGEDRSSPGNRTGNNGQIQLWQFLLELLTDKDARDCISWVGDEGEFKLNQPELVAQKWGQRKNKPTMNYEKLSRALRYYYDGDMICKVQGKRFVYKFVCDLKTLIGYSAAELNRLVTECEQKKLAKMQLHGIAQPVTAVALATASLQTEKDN
Procedure, shortened: as §1

ERG = target: T4, ERG (Homo sapiens, UniProt P11308 1-479); conditions: protein: recombinant; tags: N-terminal GST; dsDNA, one strand shown
T4 sequence: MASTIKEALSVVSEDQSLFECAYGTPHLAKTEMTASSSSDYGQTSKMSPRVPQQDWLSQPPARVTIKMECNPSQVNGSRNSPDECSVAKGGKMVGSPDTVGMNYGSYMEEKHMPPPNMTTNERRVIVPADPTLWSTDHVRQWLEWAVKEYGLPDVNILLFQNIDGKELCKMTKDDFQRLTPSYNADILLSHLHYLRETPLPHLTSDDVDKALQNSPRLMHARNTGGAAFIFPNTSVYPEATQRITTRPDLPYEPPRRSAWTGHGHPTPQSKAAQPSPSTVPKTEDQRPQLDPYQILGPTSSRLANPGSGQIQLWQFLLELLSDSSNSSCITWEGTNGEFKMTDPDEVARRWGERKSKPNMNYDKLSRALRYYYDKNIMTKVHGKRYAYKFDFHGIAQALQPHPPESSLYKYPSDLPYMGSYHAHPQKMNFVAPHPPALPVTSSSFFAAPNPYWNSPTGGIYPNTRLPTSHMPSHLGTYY
Procedure, shortened: as §1

ELF1 = ELF1 (Homo sapiens, UniProt P32519 1-619); conditions: protein: recombinant; tags: N-terminal GST; dsDNA, one strand shown
Chain of ELF1 (P32519 whole entry): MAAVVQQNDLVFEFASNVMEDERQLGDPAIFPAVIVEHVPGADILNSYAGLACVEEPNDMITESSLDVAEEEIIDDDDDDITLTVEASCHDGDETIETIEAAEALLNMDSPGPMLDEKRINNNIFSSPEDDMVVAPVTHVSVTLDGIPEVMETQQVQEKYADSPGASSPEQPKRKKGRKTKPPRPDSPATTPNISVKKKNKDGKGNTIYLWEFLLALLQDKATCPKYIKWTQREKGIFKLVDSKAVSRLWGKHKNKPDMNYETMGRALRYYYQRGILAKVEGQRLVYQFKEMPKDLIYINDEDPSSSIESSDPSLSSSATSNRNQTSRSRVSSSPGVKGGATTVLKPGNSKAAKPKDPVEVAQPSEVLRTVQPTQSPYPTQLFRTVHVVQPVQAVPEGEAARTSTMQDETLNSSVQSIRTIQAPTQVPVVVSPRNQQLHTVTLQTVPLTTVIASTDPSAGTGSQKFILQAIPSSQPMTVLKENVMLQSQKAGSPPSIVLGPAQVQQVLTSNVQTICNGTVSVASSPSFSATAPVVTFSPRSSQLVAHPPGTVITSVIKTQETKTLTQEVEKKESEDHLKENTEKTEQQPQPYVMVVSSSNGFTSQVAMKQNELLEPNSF
Procedure, shortened: as §1

EHF = target: T5, EHF (Homo sapiens, UniProt Q9NZC4 1-300); conditions: protein: recombinant; tags: N-terminal GST; dsDNA, one strand shown
T5 sequence: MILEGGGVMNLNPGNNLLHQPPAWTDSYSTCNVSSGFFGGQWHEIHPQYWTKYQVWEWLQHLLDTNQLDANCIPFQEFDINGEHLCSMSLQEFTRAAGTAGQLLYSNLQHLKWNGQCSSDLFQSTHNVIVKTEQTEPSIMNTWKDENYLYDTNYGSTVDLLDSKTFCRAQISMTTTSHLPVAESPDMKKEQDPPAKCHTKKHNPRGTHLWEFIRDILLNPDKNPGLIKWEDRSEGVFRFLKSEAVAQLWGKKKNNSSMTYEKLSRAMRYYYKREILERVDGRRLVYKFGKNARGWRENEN
Procedure, shortened: as §1

SPI1 = SPI1 (Homo sapiens, UniProt P17947 1-270); conditions: protein: recombinant; tags: N-terminal GST; dsDNA, one strand shown
Procedure, shortened: as §1

SPIB = SPIB (Homo sapiens, UniProt Q01892 1-262); conditions: protein: recombinant; tags: N-terminal GST; dsDNA, one strand shown
Chain of SPIB (Q01892 whole entry): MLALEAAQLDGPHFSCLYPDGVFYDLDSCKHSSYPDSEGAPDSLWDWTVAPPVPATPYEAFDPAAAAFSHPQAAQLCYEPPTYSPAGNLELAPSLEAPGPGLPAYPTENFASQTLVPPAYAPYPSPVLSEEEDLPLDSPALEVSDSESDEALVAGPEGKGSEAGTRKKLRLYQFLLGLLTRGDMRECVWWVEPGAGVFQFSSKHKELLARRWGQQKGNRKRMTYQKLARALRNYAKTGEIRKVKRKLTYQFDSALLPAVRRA
Procedure, shortened: as §1

ELK3 = target: T6, ELK3 (Homo sapiens, UniProt P41970 1-407); conditions: protein: recombinant; tags: N-terminal GST; dsDNA, one strand shown
T6 sequence: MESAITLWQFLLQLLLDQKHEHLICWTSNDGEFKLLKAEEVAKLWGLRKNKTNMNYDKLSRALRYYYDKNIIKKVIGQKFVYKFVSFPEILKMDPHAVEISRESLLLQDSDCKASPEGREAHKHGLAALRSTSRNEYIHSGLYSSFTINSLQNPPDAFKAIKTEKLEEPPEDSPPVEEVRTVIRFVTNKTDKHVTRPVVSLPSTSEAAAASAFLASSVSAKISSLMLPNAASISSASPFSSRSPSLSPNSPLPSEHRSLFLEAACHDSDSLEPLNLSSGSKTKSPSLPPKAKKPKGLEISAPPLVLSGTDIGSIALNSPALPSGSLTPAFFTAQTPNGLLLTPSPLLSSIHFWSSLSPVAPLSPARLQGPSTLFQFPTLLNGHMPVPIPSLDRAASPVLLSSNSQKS
Procedure, shortened: as §1

FEV = target: T7, FEV (Homo sapiens, UniProt Q99581 1-238); conditions: protein: recombinant; tags: N-terminal GST; dsDNA, one strand shown
T7 sequence: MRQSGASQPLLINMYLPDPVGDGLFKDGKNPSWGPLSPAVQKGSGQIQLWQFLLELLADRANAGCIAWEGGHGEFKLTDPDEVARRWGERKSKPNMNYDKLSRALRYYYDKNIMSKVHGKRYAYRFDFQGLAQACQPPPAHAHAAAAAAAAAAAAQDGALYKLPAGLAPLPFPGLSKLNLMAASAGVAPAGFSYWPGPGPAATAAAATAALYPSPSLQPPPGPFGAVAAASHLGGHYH
Procedure, shortened: as §1

ETV5 = ETV5 (Homo sapiens, UniProt P41161 1-510); conditions: protein: recombinant; tags: N-terminal GST; dsDNA, one strand shown
Chain of ETV5 (P41161 whole entry): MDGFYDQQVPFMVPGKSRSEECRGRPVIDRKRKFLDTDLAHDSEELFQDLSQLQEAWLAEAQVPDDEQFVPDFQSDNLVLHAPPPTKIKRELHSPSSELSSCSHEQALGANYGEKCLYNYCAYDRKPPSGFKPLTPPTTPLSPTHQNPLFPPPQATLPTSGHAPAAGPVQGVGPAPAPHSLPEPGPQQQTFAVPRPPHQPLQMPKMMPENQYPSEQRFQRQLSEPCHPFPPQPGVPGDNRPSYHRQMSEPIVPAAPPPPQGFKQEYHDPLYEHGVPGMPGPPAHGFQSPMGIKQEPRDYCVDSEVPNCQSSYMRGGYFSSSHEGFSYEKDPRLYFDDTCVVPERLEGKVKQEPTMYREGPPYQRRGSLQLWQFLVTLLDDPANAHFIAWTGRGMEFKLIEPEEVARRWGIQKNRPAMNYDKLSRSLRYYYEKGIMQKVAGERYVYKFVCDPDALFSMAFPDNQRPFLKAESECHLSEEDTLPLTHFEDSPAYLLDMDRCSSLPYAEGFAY
Procedure, shortened: as §1

HSF1 = HSF1 (Homo sapiens, UniProt Q00613 1-529); conditions: protein: recombinant; tags: N-terminal GST; chain copies: 3; dsDNA, one strand shown
Chain of HSF1 (Q00613 whole entry): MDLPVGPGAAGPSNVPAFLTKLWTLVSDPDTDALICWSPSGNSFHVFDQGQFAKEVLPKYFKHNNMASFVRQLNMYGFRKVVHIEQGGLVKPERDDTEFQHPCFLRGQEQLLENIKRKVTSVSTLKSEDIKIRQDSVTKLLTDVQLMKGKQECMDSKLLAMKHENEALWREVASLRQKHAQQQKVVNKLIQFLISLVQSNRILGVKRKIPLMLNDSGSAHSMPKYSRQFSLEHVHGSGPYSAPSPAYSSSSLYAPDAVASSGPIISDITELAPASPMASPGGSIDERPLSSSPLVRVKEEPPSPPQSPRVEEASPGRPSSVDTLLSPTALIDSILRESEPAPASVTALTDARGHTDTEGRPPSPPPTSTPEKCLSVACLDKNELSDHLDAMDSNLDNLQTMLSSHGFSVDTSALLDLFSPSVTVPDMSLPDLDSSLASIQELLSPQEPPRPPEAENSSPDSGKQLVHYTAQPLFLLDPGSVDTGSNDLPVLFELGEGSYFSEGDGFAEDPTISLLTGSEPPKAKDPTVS
Procedure, shortened: as §1

SPIC = target: T8, SPIC (Homo sapiens, UniProt Q8N5J4 1-248); conditions: protein: recombinant; tags: N-terminal GST; dsDNA, one strand shown
T8 sequence: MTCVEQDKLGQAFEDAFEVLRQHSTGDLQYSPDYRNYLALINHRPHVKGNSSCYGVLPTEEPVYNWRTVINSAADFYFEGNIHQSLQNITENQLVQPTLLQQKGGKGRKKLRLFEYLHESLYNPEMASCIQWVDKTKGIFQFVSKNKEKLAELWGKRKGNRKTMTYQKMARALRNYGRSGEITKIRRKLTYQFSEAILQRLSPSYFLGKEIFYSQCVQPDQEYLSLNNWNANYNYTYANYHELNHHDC
Procedure, shortened: as §1

ELF4 = ELF4 (Homo sapiens, UniProt Q99607 1-663); conditions: protein: recombinant; tags: N-terminal GST; dsDNA, one strand shown
Chain of ELF4 (Q99607 whole entry): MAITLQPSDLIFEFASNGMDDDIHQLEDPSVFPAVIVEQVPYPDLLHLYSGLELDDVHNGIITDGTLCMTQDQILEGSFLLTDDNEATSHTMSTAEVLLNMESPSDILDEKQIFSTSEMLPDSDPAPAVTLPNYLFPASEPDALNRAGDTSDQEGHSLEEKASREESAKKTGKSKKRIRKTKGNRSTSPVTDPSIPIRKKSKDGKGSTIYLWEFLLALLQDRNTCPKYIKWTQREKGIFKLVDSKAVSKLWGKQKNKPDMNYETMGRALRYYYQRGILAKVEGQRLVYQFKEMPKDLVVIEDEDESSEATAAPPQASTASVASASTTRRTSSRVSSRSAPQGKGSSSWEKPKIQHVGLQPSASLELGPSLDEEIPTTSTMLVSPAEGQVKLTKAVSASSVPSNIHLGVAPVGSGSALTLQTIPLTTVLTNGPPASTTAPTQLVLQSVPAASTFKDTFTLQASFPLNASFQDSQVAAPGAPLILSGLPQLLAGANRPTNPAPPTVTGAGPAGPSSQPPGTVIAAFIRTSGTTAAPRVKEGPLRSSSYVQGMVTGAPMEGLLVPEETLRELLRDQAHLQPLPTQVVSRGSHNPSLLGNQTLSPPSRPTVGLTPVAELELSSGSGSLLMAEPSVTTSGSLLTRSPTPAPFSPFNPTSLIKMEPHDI
Procedure, shortened: as §1

ELK4 = target: T9, ELK4 (Homo sapiens, UniProt P28324-2 1-405); conditions: protein: recombinant; tags: N-terminal GST; dsDNA, one strand shown
T9 sequence: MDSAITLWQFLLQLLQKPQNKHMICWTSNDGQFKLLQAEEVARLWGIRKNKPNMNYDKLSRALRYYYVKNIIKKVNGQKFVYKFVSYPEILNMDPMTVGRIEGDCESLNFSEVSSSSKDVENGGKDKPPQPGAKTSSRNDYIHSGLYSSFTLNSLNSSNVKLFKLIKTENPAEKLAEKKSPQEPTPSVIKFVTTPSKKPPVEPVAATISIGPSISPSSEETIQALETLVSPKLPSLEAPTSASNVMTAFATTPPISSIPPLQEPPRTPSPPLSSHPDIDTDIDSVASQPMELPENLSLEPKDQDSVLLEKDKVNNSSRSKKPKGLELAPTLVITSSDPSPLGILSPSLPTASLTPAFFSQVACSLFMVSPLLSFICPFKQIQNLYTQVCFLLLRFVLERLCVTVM
Procedure, shortened: as §1

ETV2 = target: T10, ETV2 (Homo sapiens, UniProt O00321 1-342); conditions: protein: recombinant; tags: N-terminal GST; dsDNA, one strand shown
T10 sequence: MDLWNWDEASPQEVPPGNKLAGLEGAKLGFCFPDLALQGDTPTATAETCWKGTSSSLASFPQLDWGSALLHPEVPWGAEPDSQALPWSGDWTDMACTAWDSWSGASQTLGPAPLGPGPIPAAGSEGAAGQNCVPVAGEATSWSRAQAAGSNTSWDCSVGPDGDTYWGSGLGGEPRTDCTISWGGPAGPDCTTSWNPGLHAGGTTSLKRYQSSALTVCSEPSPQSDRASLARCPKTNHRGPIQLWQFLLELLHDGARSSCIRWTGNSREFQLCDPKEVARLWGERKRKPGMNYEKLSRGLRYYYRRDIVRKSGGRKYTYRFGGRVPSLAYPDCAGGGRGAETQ
Procedure, shortened: as §1

ELF3 = target: T11, ELF3 (Homo sapiens, UniProt P78545 1-371); conditions: protein: recombinant; tags: N-terminal GST; dsDNA, one strand shown
T11 sequence: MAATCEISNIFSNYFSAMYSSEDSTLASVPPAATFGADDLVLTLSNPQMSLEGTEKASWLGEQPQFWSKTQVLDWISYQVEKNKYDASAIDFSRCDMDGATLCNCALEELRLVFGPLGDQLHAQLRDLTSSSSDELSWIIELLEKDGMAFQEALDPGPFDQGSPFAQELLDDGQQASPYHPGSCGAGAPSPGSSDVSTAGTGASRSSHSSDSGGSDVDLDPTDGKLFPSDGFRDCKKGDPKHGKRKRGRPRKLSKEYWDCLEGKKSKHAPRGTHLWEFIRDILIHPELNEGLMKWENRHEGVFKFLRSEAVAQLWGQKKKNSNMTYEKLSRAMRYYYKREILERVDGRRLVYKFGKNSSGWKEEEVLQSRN
Procedure, shortened: as §1

CRX = CRX (Homo sapiens, UniProt O43186 1-299); conditions: protein: recombinant; tags: N-terminal GST; dsDNA, one strand shown
Chain of CRX (O43186 whole entry): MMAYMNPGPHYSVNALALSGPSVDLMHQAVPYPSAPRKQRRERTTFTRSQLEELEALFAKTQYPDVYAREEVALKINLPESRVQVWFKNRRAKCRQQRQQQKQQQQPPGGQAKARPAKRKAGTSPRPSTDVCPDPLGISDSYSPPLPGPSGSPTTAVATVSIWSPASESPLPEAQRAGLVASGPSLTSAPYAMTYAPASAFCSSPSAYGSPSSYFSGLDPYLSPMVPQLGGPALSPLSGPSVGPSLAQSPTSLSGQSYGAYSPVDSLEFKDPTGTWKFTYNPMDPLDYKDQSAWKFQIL
Procedure, shortened: as §1

ETV1 = ETV1 (Homo sapiens, UniProt P50549 1-477); conditions: protein: recombinant; tags: N-terminal GST; dsDNA, one strand shown
Chain of ETV1 (P50549 whole entry): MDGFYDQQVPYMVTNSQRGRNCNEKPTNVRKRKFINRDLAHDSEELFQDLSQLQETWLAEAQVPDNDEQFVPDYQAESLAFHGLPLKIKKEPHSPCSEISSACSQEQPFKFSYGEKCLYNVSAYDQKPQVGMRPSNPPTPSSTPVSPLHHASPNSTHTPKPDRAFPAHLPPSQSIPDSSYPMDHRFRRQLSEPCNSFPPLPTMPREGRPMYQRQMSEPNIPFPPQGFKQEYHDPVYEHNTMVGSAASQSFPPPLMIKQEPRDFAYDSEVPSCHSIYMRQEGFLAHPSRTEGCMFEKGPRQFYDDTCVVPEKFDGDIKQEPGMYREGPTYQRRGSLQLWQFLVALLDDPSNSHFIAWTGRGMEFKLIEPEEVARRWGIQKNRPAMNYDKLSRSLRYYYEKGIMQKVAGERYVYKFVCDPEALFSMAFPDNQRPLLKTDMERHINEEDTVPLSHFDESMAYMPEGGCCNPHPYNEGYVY
Procedure, shortened: as §1

AGCCCC
binding signal (FLI1): 1.09 fold enrichment (6-mer frequency, TF over GST control) | binding signal (ELK1): 1.01 fold enrichment (6-mer frequency, TF over GST control) | binding signal (GABPA): 1.11 fold enrichment (6-mer frequency, TF over GST control) | binding signal (ERG): 1.06 fold enrichment (6-mer frequency, TF over GST control) | binding signal (ELF1): 1.05 fold enrichment (6-mer frequency, TF over GST control) | binding signal (EHF): 1.05 fold enrichment (6-mer frequency, TF over GST control) | binding signal (SPI1): 1.02 fold enrichment (6-mer frequency, TF over GST control) | binding signal (SPIB): 1.08 fold enrichment (6-mer frequency, TF over GST control) | binding signal (ELK3): 1.07 fold enrichment (6-mer frequency, TF over GST control) | binding signal (FEV): 1.12 fold enrichment (6-mer frequency, TF over GST control) | binding signal (ETV5): 1.14 fold enrichment (6-mer frequency, TF over GST control) | binding signal (HSF1): 1.02 fold enrichment (6-mer frequency, TF over GST control) | binding signal (SPIC): 1.09 fold enrichment (6-mer frequency, TF over GST control) | binding signal (ELF4): 1.07 fold enrichment (6-mer frequency, TF over GST control) | binding signal (ELK4): 1.17 fold enrichment (6-mer frequency, TF over GST control) | binding signal (ETV2): 1.23 fold enrichment (6-mer frequency, TF over GST control) | binding signal (ELF3): 1.15 fold enrichment (6-mer frequency, TF over GST control) | binding signal (CRX): 1.17 fold enrichment (6-mer frequency, TF over GST control) | binding signal (ETV1): 1.02 fold enrichment (6-mer frequency, TF over GST control)

Reference: PMC7862700, “An all-to-all approach to the identification of sequence-specific readers for epigenetic DNA modifications on cytosine”
